An excerpt weighted towards active compounds, which were near 0.92% of everything screened.
BLM inh = blocks DNA unwinding by human BLM helicase | Potency, µM (titrated, usually from 56.1 µM), for the others: top-dose activity change, negative = inhibition, usual class: inhibitors | P54132 | actives 0.2% (n = 350,000) | recombinant BLM DNA unwinding, fluorescence dequenching;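 also: plate controls were vehicle for no effect and no enzyme for full effect; nearly all actives have a fitted effect of over 35% in size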
L3MBTL1 inh = L3MBTL1 (human) inhibition; Potency, µM (top dose mostly 57.1 µM), without a hit: at the top dose activity, negative = inhibition, hits mostly inhibitors; Q9Y468; AID 485360; actives 0.66% (n = 230,000); AlphaScreen L3MBTL1–H3K9me1 peptide binding; also: nearly all actives have a fitted effect of over 60% in size
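First, the protein-peptide complex forms for 30 min at room temperature (L3MBTL1 50 nM, biotinylated H3K9me1 peptide 75 nM). Next, compounds are pin-transferred and incubated 30 min. Finally, AlphaScreen beads are added and read after 30 min.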
APE1 inh = blocks human APE1 abasic DNA cleavage | AID 2517 | actives 0.35% (n = 350,000) | recombinant APE1, TAMRA/BHQ-2 abasic DNA cleavage fluorescence | Potency, µM (doses to about 65.8 µM), without a hit: at the highest dose activity change, negative = inhibition, hits mostly inhibitors;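 also: plate controls were vehicle for no effect and reference inhibitor for full effect; nearly all actives have a fitted effect of over 55% in size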
Target sequence (P27695 whole entry, looked up): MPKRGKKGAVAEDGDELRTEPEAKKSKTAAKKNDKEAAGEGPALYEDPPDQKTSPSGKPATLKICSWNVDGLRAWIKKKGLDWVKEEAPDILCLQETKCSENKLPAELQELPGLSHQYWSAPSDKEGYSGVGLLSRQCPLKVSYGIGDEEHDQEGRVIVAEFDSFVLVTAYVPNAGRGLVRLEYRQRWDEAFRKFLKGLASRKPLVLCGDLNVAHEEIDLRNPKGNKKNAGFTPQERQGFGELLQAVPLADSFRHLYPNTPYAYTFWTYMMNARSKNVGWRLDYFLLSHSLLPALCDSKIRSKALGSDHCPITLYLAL
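Incision of a quenched TAMRA/BHQ-2 THF abasic-site duplex (50 nM) by 0.75 nM APE1, after 15 min compound preincubation, measured as fluorescence increase over three 60 s reads. Values normalized to buffer, DMSO and NSC13755 control wells.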
WRN inhibitor = blocks human WRN helicase; actives 0.46% (n = 360,000); AID 651768; Potency, µM (doses to about 114 µM), inactives show at the top dose activity change, negative = inhibition, hits mostly inhibitors; Q14191; WRN helicase unwinding, fluorescent forked duplex, kinetic; also: nearly all actives have a fitted effect of over 55% in size
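Kinetic fluorescence helicase assay: unwinding of a quenched forked DNA duplex (100 nM final) with 2 mM ATP final raises red fluorescence (525/598 nm). Compounds sat 15 min at room temperature with 20 nM WRN beforehand.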
RECQ1 inh = blocks DNA unwinding by human RECQ1 | AID 2549 | actives 0.54% (n = 240,000) | RECQ1 DNA unwinding, red fluorescence kinetic read | Potency, µM (titrated, usually from 57.3 µM), for inactives: at the top dose activity, negative = inhibition, hits mostly inhibitors;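 also: plate controls were vehicle for no effect and no enzyme for full effect; nearly all actives have a fitted effect of over 30% in size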
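RECQ1T1 50 nM; forked duplex (20 bp + 30-nt ss tails) 200 nM, ATP 2 mM final; pH 8.0, 2 mM MgCl2, 2.5 ug/ml poly(dI-dC); 15 min compound preincubation; discontinuous kinetic read over 2 h at RT.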
Active calls of the source: *; i = inactive; ? = inconclusive; . = no result given; ! = not active in a repeat; [ ] = remark or other dose. Calls follow the shape of the dose curve; as a rule, active = well fitted curve in the direction sought with a large enough effect; inconclusive = small, poorly fitted or top-dose-only effect, or another doubt; inactive = no such curve, though single readings can be large; an effect the other way counts as inactive or inconclusive. Unless noted, % is scaled to controls: 0 for no effect and ±100 for the full control effect; potency is read from the fitted curve at half-maximal effect.

SMILES | BLM inh | L3MBTL1 inh | APE1 inh | WRN inhibitor | RECQ1 inh
Cc1ccc(S(=O)(=O)ON2C(=O)c3ccccc3C2=O)c(C)c1 | 2.1% | 7.7% | 15.0% | 44.7µM* | -1.8%
OC[C@H]1OC(O)[C@H](O)[C@@H](O)[C@@H]1O (stereo partly specified) | -2.5% | . | -3.0% | . | -20.0%
Cc1cc2cc(C(=O)N3CCc4c([nH]c5ccccc45)C3c3ccccn3)ccc2o1 (stereo unspecified) | -13.4% | . | -5.3% | -6.9% | -15.0%
CCOC(=O)c1cc(-c2ccc(/C=C3/C(=O)N(c4ccc(C(=O)O)cc4)N=C3C)o2)ccc1Cl | -0.5% | . | 8.44µM* | -22.8%[11.6 µM] | .
C#CCOCCOCCOCCNc1nc(N2CCN(C(=O)CCCCCCCCCCNC(=O)[C@H]([C@@H](C)CC)n3cc(CCCCN=C(N)N)nn3)CC2)nc(N2CCN(C(=O)CCCCCCCCCCNC(=O)[C@H](CCCCN)n3cc(C)nn3)CC2)n1 | . | -8.8% | ? | 28.2µM* | .
C=CCN1C(=O)/C(=C/c2ccc(OC(C)=O)c(OCC)c2[N+](=O)[O-])SC1=S | -3.9% | 39.8µM* | -1.3% | -34.2% | i
C/C=C/C=C\C(=O)Nc1cccc(C2=NOC3(C2)C[C@H](C(N)=O)N(C(=O)CC#N)C3)c1 (stereo partly specified) | -24.7% | . | 11.1% | 44.7µM* | ?
Cc1nn(-c2ccccn2)c2c1C(=O)C(Br)CC2 (stereo unspecified) | -8.1% | . | 12.2% | 56.2µM* | i
CCc1ccc(NCc2cc3ccc(OC)cc3n(CC(=O)Nc3ccccc3C)c2=O)cc1 | -4.3% | . | . | . | .
COc1cc(C2c3c([nH]c(=O)[nH]c3=O)Nc3ccc4ccccc4c32)cc(OC)c1OC (stereo unspecified) | 25.1µM* | . | -6.7% | 20µM* | i
CCc1ccc(S(=O)(=O)Nc2cc(SCC(=O)O)c(O)c3ccccc23)cc1 | 17.8µM* | ? | 0.5% | 44.7µM* | -5.6%
CC[C@H](C)[C@H](NC(=O)[C@H](Cc1ccc(O)cc1)NC(=O)[C@H](Cc1cnc[nH]1)NC(=O)[C@H](CCCNC(=N)N)NC(=O)[C@H](CC(C)C)NC(=O)[C@H](C)NC(=O)[C@H](CO)NC(=O)[C@H](Cc1ccc(O)cc1)NC(=O)[C@H](Cc1ccc(O)cc1)NC(=O)[C@H](CCCNC(=N)N)NC(=O)[C@H](C)NC(=O)[C@H](CCSC)NC(=O)[C@H](CC(=O)O)NC(=O)[C@H](CCC(=O)O)NC(=O)[C@H](C)NC(=O)[C@@H]1CCCN1)C(=O)N[C@@H](CC(N)=O)C(=O)N[C@@H](CC(C)C)C(=O)N[C@H](C(=O)N[C@H](C(=O)N[C@@H](CCCNC(=N)N)C(=O)N[C@@H](CCC(N)=O)C(=O)N[C@@H](CCCNC(=N)N)C(=O)N[C@@H](Cc1ccc(O)cc1)C(N)=O)[C@@H](C)O)[C@@H](C)CC | 4.2% | . | 3.8% | . | -3.8%
Cc1csc(NC(=O)c2ccc(C)o2)n1 | -3.9% | -11.8% | 0.9% | -5.5% | -2.0%
CSCC[C@H](NC(=O)[C@H](CC(C)C)NC(=O)CNC(=O)[C@H](Cc1ccc(O)cc1)NC(=O)[C@H](Cc1ccccc1)NC(=O)[C@H](CCC(N)=O)NC(=O)[C@H](CCC(N)=O)NC(=O)[C@@H]1CCCN1C(=O)[C@H](CCCCN)NC(=O)[C@@H]1CCCN1C(=O)[C@@H](N)CCCN=C(N)N)C(N)=O | -10.3% | . | -2.7% | . | -10.0%
CNCc1ccccc1Sc1cc(O)ccc1O | -3.2% | -13.3% | -6.1% | 31.6µM* | ?
Cc1cc(C)c(S(=O)(=O)ON2C(=O)c3ccccc3C2=O)cc1C | -7.0% | 11.3% | 16.1% | 35.5µM* | i
CCOc1ccc(-n2ccc(=O)c(C(=O)Nc3ccc(S(=O)(=O)Nc4nccs4)cc3)n2)cc1 | -22.5% | . | 55.0% | ? | .
CCOC(=O)C1=C(C)N(C[C@@H]2CC[C@@H](Cc3ccc(-c4ccccc4)cc3)O2)C(=O)NC1c1ccc(SCc2ccco2)c([N+](=O)[O-])c1 (stereo partly specified) | . | 31.6µM* | -19.0% | ? | .
CCn1c(=S)[nH]c2scc(-c3cccs3)c2c1=O | -2.4% | 2.9% | -9.0% | -15.1% | i
O=C(Nc1nccs1)C1CC=CC2CCN(Cc3ccc(Cl)c(Cl)c3)C(=O)C21 (stereo unspecified) | 0.9% | . | -8.7% | . | -1.8%
O=C1c2cccnc2-c2ncccc21 | 4.0% | 11.1% | -5.3% | -11.2% | -21.8%
Cn1c(SCC(=O)Nc2ccc3nc(SCC(=O)NC4CC4)sc3c2)nnc1-c1ccccc1 | -3.3% | -0.6% | 4.1% | -3.5% | -12.6%
Cc1ccc(S(=O)(=O)/N=C2\C=C(Nc3cccc(C(=O)O)c3)C(=O)c3ccccc32)c(C)c1 | 25.1µM* | . | 52.7% | ? | .
COc1ccc(C2=Nn3c(nnc3-c3ccccc3Cl)SC2)cc1OC | . | . | -9.5% | . | .
O=C1Oc2ccccc2C(=O)C1C(CC(O)c1ccc(-c2ccc(Br)cc2)cc1)c1ccccc1 (stereo unspecified) | -22.9% | . | . | . | .
SMILES | BLM inh | L3MBTL1 inh | APE1 inh | WRN inhibitor | RECQ1 inh
Nc1c(Cl)ncnc1N/N=C/c1ccccn1 | -4.9% | 7.94µM* | 2.4% | -34.1% | -0.9%
Cc1cc(N)ccc1N1CCCC1 | -15.7% | -14.3% | 2.2% | 50.1µM* | -21.1%
CN(C)c1ccc(C=c2c3ccccc3n3c2c2c([n+]3C)CCCC2)cc1 | . | . | . | 22.4µM* | .
N#Cc1cnn(-c2nc(SCc3ccccc3)nc3sc4c(c23)CCCC4)c1N | -6.6% | 3.9% | -4.7% | -0.9% | 7.94µM*
CC(C)(C)n1ncc2c(=O)n(Cc3ccc(F)cc3F)cnc21 | . | . | -1.8% | . | .
COc1cccc(CNC(=O)CCS(=O)(=O)c2cc3c4c(c2)CCN4C(=O)CC3)c1 | 0.2% | . | . | . | .
CC1(C)Cc2c(sc3c2c(=N)n(Cc2ccco2)c(=O)n3Cc2ccccc2)CO1 | -12.0% | . | -9.1% | 1.8% | -4.9%
CC(=O)NN1C(=O)/C(=C\c2ccc(Br)o2)SC1=S | 5.5% | ? | ? | -16.7%[57.1 µM] | -2.6%
Clc1ccc(CCNc2nc3cc(Cl)c(Cl)cc3n3cnnc23)cc1 | 0.2% | . | . | . | .
